Screens deposited in PubChem by National Center for Advancing Translational Sciences (NCATS).
IL1B secr inh: inflammasome signaling inhibition, IL-1 beta readout. THP-1 LPS/ATP IL-1B secretion, AlphaLISA, 16 h; active compounds read low. activity change, % at 57.5 µM. hit rate 4.7% among 360,000. AID 743279; in the data active means activity change below about -50%; inconclusive means mostly about -30% to -49%
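THP-1 cells pretreated 1 hr with compounds (up to 57.5 uM final), then stimulated with LPS (250 ng/mL final) plus ATP (1.25 mM final); secreted IL-1B measured by AlphaLISA after 16 hr, decreased signal indicating inhibition.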
BCR signal inh: blocks chronic active B-cell receptor signaling; ABC-DLBCL IkBa-CBG/CBR reporter, luminescence ratio, 4 h; Potency, µM (top dose mostly 46.1 µM), hits mostly inhibitors; hit rate 0.05% among 340,000; active means well fitted inhibition curve with a large enough effect in the signal ratio, with a control signal flat, not every such curve was filed as active; inconclusive means small, poorly fitted or top-dose-only effect, or effect the other way, or a change in a side signal; the % refers to the signal ratio
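Doxycycline induced both beetle luciferases in TMD8 lymphoma cells; IKK-driven degradation limits the IkappaBalpha-fused green signal, while red luminescence normalises for cell number and nonspecific effects. Compounds tested up to 46 uM, 4 hrs.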
MCF10A rerep: induces DNA re-replication in MCF 10a normal breast cells | MCF 10A DNA re-replication, Hoechst nuclear intensity, 48 h | Potency, µM (doses to about 46.1 µM), actives largely listed as activators | hit rate 2.9% among 350,000; further: nearly all actives have a fitted effect of over 50% in size
TDP1 cell noCPT: qHTS for Inhibitors of human tyrosyl-DNA phosphodiesterase 1 (TDP1): qHTS in cells in absence of CPT. DT40 Tdp1-/- hTDP1 cells, no CPT, ATP luminescence, 48 h. hit rate 15% among 420,000. AID 686978, 2013. Potency, µM (titrated, usually from 46.2 µM), actives largely listed as inhibitors; further: nearly all actives have a fitted effect of over 55% in size
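A cellular qHTS used chicken DT40 cells lacking endogenous Tdp1 but carrying stably transfected human TDP1. Compounds were applied without camptothecin, and cell growth kinetics were judged by ATP-dependent luminescence after ≥48 hr.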
SW480 rerep: DNA re-replication induction in SW480 cells; SW480 DNA re-replication, Hoechst DNA content imaging, 48 h; Potency, µM (series often up to 46.1 µM), usual class: activators; hit rate 1.8% among 340,000; AID 624297; further: nearly all actives have a fitted effect of over 55% in size
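SW480 cells exposed to compounds for 48 hr at 37 C, 5% CO2, then Hoechst-stained 40 min. Nuclear DNA content imaged by fluorescence scanning (405 nm excitation, 500-530 nm emission); re-replication scored as increased high-intensity nuclei.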
TDP1 cell CPT: growth inhibition of DT40 Tdp1-/-;hTDP1 cells with camptothecin (screen for TDP1 inhibitors). chicken DT40 Tdp1-/-;hTDP1 cells + 20 nM CPT, ATP luminescence, 48 h. AID 686979. Potency, µM (highest dose often 46.2 µM), hits mostly inhibitors. hit rate 12% among 420,000; further: nearly all actives have a fitted effect of over 55% in size
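Chicken DT40 Tdp1-/- cells stably complemented with human TDP1 were seeded at 400 cells/well in medium containing 20 nM camptothecin, exposed to pin-transferred compounds, and grown at 37 °C for at least 48 hr. Viability was read as ATP luminescence.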
Of the large screens only hits and unclear results are named; the others gave an inactive call; ! = not active in a repeat. An excerpt weighted towards active compounds, which were near 19% of everything screened. Unless noted, the call rests on the fitted dose curve; in most records, active means well fitted curve in the direction sought with a large enough effect; inconclusive means small, poorly fitted or top-dose-only effect, or another doubt; inactive means no such curve, though single readings can be large; an effect the other way counts as inactive or inconclusive.

COc1ccc(C(=O)C(C)Sc2nnc(C3CC3)n2C2CC2)cc1 (configuration not stated)	none
O=C1N[C@@H](Cc2cn(S(=O)(=O)c3ccc([N+](=O)[O-])cc3)c3ccccc23)C(=O)N[C@H]1Cc1ccccc1	TDP1 cell noCPT inconclusive, TDP1 cell CPT 20.6µM (no result: BCR signal inh)
CN1CC(=O)N2C(c3cccc([N+](=O)[O-])c3)c3[nH]c4ccccc4c3C[C@H]2C1=O (some centres not stated)	MCF10A rerep inconclusive, TDP1 cell noCPT 1.84µM, TDP1 cell CPT 1.03µM
CCCCCCC(=O)N(O)C1CC(=O)N(c2ccc(Cl)cc2)C1=O (configuration not stated)	IL1B secr inh -51, MCF10A rerep inconclusive, TDP1 cell noCPT 2.9µM, SW480 rerep 18µM, TDP1 cell CPT 2.3µM
Cc1ccc(NC(=O)Cn2c(=O)n(Cc3ccc4c(c3)OCO4)c(=O)c3ccccc32)c(C)c1	none (no result: IL1B secr inh, BCR signal inh, MCF10A rerep, SW480 rerep)
Cc1ccc(S(=O)(=O)NC(C)C(=O)OCC(=O)N(C)c2ccccc2)cc1 (configuration not stated)	BCR signal inh inconclusive
CCOC(=O)c1cc2c(c(-c3ccccc3)n1)[C@@H](CCO)N(S(=O)(=O)C(C)(C)C)C2	none (no result: BCR signal inh)
O=C1N=C(N2CCOCC2)SC1=Cc1ccco1	none (no result: BCR signal inh)
CCC(CO)NC(=O)C(=O)Nc1c2c(nn1-c1ccc(F)cc1)CSC2 (configuration not stated)	none (no result: IL1B secr inh, MCF10A rerep, SW480 rerep)
CN1CCCC1CCOC(C)(c1ccccc1)c1ccc(Cl)cc1 (configuration not stated)	IL1B secr inh inconclusive, TDP1 cell noCPT 16.4µM, SW480 rerep 7.08µM, TDP1 cell CPT inconclusive (no result: BCR signal inh)
CCNC(=O)C1(C)CCCN1Cc1ccccc1Cl (configuration not stated)	TDP1 cell noCPT inconclusive, TDP1 cell CPT 23µM (no result: BCR signal inh, MCF10A rerep, SW480 rerep)
Cc1ccccc1C(=O)NCC(c1cccnc1)N1CCc2ccccc21 (configuration not stated)	TDP1 cell noCPT 18µM, TDP1 cell CPT inconclusive (no result: IL1B secr inh, BCR signal inh, MCF10A rerep, SW480 rerep)
COc1ccc(C(=O)Nc2nc(-c3ccccn3)cs2)cc1S(=O)(=O)N1CCOCC1	TDP1 cell noCPT 5.17µM, TDP1 cell CPT 13µM
Cc1ccccc1C(=O)Nc1ccc(S(=O)(=O)N2CCOCC2)cc1	none
CCOC(=O)Cn1nc(C)c(NC(=O)COc2ccc(Cl)cc2C)c1C	TDP1 cell noCPT 8.2µM, TDP1 cell CPT 9.2µM (no result: IL1B secr inh, BCR signal inh, MCF10A rerep, SW480 rerep)
COc1ccc(C)c2sc(N(CCCN(C)C)C(=O)CS(=O)(=O)c3ccc(F)cc3)nc12	IL1B secr inh inconclusive, MCF10A rerep 3.7µM
O=C(Cn1cc(C(F)(F)F)cc(Cl)c1=O)NCc1ccc(F)cc1	none
COc1ccc(C2=Nc3ccc(OC(F)(F)F)cc3NC(c3cccnc3)=N2)cc1	TDP1 cell noCPT 6.51µM, TDP1 cell CPT 10.3µM (no result: IL1B secr inh, BCR signal inh, MCF10A rerep, SW480 rerep)
Cc1ccc2nc(/C(C#N)=C/c3ccc(O)c(O)c3)[nH]c2c1	MCF10A rerep inconclusive, TDP1 cell noCPT 18µM, SW480 rerep 23µM, TDP1 cell CPT 18µM
COc1ccc(NC(=O)N(C)C[C@H]2Oc3ccc(NC(=O)CCN4CCOCC4)cc3C(=O)N([C@H](C)CO)C[C@@H]2C)cc1	none
Cc1nn(C)cc1[C@@H]1C[C@H]2CN(Cc3cccc(Cl)c3)C(=O)[C@]23CCCN13	TDP1 cell noCPT inconclusive
Cc1ccc(C2(CCNC(C)c3cccs3)CCOC(C(C)C)C2)cc1 (configuration not stated)	IL1B secr inh -81, BCR signal inh inconclusive, TDP1 cell noCPT inconclusive, SW480 rerep inconclusive
Cc1ccc(NC(=O)c2ccco2)c(NC(=O)COc2ccccc2)c1	none
CN(Cc1ccc(Cl)cc1Cl)C(=O)c1cccc(S(=O)(=O)N2CCN(c3ccccc3)CC2)c1	IL1B secr inh inconclusive, TDP1 cell noCPT 16.4µM, TDP1 cell CPT 25.9µM
CC1CC(C)CN(S(=O)(=O)c2ccc3c(c2)CC(=O)N3)C1 (configuration not stated)	none
CCN(C(=O)COC(=O)CCC1CCCC1)c1c(N)n(Cc2ccccc2)c(=O)[nH]c1=O	none
Cc1ccc2sc(N(CCCN(C)C)C(=O)CCS(=O)(=O)c3ccccc3)nc2c1C	IL1B secr inh -93, BCR signal inh inconclusive, MCF10A rerep inconclusive, TDP1 cell noCPT 2.6µM, SW480 rerep inconclusive, TDP1 cell CPT 2.3µM
CCc1ccccc1NC(=O)c1cn(C)c(=O)c2ccccc12	none (no result: IL1B secr inh, BCR signal inh, MCF10A rerep, SW480 rerep)
